Assay results reported in ChEMBL document CHEMBL1961873, “Compounds: GSK PKIS; Assays: Nanosyn kinase panel” (2012).

Assays:
[1] = biological target: T1, Inhibitor of nuclear factor kappa-B kinase subunit epsilon (Homo sapiens) (UniProt Q14164); details: at 1 µM;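 also: reported values are averaged percent inhibition figures against human IKKε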
T1 sequence (whole entry): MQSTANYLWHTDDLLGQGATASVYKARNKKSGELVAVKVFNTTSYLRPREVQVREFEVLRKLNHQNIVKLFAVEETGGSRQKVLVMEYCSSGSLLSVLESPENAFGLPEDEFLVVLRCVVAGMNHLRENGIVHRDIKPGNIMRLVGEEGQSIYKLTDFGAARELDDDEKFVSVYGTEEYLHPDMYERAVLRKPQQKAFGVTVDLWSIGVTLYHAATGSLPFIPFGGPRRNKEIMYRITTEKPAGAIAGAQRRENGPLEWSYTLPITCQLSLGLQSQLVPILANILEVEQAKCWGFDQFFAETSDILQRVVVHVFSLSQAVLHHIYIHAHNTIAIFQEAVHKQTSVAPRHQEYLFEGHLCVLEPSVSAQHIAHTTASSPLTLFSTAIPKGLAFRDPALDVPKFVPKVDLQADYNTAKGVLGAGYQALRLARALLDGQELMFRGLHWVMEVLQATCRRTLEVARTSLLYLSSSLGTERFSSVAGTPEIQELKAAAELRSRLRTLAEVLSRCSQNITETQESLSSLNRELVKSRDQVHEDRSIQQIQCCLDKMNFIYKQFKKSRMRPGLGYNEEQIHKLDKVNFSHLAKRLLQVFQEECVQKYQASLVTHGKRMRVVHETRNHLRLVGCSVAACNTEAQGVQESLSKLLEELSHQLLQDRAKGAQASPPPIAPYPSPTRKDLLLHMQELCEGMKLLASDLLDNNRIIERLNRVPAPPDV

[2] = biological target: T2, Serine/threonine-protein kinase Nek1 (Homo sapiens) (UniProt Q96PY6); details: at 0.1 µM
T2 sequence (whole entry): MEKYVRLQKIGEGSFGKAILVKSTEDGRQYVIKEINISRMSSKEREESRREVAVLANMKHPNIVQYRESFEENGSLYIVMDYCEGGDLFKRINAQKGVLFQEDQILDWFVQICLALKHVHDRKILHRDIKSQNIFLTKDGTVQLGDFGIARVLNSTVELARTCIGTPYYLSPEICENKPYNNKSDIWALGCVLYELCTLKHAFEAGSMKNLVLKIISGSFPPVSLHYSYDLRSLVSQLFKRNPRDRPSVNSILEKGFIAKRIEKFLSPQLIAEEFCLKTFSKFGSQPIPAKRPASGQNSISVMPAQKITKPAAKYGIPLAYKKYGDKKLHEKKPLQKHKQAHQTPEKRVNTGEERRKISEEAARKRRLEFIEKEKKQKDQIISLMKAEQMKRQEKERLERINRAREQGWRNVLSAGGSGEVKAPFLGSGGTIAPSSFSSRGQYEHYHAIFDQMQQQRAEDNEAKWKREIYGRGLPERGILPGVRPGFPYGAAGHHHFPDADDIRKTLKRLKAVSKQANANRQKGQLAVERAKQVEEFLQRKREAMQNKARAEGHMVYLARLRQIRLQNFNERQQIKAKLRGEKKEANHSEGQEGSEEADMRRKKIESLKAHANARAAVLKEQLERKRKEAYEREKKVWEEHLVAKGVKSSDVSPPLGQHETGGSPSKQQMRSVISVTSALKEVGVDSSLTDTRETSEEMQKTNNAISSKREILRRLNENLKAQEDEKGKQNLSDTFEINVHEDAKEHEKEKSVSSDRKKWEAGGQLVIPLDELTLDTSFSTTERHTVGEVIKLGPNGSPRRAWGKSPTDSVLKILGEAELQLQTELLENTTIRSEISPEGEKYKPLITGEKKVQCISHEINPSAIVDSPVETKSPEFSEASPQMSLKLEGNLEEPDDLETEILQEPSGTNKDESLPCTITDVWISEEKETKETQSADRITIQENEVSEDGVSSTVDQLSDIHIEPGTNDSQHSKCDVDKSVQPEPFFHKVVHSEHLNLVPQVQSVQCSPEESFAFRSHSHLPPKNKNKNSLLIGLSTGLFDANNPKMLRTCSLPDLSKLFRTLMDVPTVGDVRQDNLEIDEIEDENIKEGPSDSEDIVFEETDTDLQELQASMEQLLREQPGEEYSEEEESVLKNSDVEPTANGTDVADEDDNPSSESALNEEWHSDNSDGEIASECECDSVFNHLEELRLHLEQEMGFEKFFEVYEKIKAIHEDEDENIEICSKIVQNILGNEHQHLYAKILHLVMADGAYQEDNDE

[3] = biological target: T2, Serine/threonine-protein kinase Nek1 (Homo sapiens); details: at 1 µM
[4] = biological target: T3, Serine/threonine-protein kinase Nek2 (Homo sapiens) (UniProt P51955); details: at 0.1 µM
T3 sequence (whole entry): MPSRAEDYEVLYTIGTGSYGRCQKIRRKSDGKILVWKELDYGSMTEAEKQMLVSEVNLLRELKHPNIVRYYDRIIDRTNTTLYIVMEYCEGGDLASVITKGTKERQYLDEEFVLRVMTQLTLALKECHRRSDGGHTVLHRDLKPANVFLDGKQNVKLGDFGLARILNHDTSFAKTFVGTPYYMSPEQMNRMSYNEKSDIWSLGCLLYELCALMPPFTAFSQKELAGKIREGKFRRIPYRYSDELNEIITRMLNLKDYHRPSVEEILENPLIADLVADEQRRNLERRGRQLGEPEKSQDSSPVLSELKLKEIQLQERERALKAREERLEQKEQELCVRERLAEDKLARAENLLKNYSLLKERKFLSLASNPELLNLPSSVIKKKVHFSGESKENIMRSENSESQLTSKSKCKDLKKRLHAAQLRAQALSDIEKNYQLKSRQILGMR

[5] = biological target: T3, Serine/threonine-protein kinase Nek2 (Homo sapiens); details: at 1 µM
[6] = biological target: Serine/threonine-protein kinase Nek6 (Homo sapiens) (UniProt Q9HC98); details: at 0.1 µM
Sequence of Serine/threonine-protein kinase Nek6 (Homo sapiens) (Q9HC98 whole entry): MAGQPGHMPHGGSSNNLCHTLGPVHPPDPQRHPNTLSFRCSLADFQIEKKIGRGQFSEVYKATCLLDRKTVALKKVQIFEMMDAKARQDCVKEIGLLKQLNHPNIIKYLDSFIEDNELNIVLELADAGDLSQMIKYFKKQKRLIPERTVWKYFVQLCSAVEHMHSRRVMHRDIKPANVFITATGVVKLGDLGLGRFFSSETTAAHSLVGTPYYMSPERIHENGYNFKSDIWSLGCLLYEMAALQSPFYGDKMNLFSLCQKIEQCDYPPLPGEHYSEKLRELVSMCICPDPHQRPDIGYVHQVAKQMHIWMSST

[7] = biological target: Serine/threonine-protein kinase Nek6 (Homo sapiens) (UniProt Q9HC98); details: at 1 µM
[8] = biological target: Serine/threonine-protein kinase Nek7 (Homo sapiens) (UniProt Q8TDX7); details: at 0.1 µM
Sequence of Serine/threonine-protein kinase Nek7 (Homo sapiens) (Q8TDX7 whole entry, looked up): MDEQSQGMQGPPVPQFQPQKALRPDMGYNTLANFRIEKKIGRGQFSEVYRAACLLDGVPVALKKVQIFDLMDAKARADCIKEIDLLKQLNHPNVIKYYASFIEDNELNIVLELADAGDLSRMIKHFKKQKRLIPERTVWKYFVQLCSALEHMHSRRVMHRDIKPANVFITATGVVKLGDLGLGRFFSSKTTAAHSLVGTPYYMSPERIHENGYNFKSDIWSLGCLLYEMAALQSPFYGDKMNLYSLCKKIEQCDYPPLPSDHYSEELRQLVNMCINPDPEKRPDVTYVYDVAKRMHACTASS

[9] = biological target: Serine/threonine-protein kinase Nek7 (Homo sapiens) (UniProt Q8TDX7); details: at 1 µM
[10] = biological target: T4, Serine/threonine-protein kinase Nek9 (Homo sapiens) (UniProt Q8TD19); details: at 0.1 µM
T4 sequence (whole entry): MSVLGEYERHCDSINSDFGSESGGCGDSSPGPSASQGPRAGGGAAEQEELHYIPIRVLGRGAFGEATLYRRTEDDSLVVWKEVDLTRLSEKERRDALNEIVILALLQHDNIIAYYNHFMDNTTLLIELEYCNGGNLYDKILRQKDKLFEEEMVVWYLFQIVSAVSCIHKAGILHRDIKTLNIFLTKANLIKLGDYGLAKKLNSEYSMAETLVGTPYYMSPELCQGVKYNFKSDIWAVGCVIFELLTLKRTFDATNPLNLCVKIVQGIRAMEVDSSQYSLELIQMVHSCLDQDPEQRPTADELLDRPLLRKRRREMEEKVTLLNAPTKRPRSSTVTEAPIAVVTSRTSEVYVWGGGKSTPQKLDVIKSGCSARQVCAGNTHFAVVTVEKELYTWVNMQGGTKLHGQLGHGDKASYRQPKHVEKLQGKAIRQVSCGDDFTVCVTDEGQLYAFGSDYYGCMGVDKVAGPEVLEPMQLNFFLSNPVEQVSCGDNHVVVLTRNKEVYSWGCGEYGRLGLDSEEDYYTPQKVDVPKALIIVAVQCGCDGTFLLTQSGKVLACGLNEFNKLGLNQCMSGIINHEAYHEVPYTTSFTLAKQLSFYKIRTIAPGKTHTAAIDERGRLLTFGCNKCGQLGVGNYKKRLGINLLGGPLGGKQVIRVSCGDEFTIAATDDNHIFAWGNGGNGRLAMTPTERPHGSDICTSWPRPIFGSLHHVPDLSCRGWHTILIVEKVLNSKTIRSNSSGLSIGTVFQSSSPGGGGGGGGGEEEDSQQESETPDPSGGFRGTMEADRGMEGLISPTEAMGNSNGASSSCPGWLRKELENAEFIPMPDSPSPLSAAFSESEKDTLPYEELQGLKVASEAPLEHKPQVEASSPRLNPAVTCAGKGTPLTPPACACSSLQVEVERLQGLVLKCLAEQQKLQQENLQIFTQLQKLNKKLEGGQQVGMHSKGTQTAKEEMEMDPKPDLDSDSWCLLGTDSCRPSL

[11] = biological target: T4, Serine/threonine-protein kinase Nek9 (Homo sapiens); details: at 1 µM
[12] = biological target: Serine/threonine-protein kinase PLK1 (Homo sapiens) (UniProt P53350); details: at 0.1 µM
Sequence of Serine/threonine-protein kinase PLK1 (Homo sapiens) (P53350 whole entry): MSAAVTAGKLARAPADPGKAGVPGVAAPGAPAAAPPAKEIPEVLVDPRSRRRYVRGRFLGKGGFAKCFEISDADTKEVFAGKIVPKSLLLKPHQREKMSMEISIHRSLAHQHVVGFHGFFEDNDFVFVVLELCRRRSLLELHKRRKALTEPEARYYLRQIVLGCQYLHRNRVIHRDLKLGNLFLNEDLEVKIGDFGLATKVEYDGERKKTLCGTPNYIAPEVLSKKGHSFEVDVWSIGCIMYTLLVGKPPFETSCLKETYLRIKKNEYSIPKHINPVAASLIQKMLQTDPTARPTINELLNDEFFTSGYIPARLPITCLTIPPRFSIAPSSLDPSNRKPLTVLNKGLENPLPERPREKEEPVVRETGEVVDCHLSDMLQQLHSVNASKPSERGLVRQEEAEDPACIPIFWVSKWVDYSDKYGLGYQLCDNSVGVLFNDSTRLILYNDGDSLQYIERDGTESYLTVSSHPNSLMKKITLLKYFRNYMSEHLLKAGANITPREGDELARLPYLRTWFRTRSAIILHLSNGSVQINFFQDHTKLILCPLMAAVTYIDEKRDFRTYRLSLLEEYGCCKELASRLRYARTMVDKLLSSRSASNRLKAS

[13] = biological target: Serine/threonine-protein kinase PLK1 (Homo sapiens) (UniProt P53350); details: at 1 µM
[14] = biological target: T5, Dual specificity protein kinase TTK (Homo sapiens) (UniProt P33981); details: at 0.1 µM
T5 sequence (whole entry): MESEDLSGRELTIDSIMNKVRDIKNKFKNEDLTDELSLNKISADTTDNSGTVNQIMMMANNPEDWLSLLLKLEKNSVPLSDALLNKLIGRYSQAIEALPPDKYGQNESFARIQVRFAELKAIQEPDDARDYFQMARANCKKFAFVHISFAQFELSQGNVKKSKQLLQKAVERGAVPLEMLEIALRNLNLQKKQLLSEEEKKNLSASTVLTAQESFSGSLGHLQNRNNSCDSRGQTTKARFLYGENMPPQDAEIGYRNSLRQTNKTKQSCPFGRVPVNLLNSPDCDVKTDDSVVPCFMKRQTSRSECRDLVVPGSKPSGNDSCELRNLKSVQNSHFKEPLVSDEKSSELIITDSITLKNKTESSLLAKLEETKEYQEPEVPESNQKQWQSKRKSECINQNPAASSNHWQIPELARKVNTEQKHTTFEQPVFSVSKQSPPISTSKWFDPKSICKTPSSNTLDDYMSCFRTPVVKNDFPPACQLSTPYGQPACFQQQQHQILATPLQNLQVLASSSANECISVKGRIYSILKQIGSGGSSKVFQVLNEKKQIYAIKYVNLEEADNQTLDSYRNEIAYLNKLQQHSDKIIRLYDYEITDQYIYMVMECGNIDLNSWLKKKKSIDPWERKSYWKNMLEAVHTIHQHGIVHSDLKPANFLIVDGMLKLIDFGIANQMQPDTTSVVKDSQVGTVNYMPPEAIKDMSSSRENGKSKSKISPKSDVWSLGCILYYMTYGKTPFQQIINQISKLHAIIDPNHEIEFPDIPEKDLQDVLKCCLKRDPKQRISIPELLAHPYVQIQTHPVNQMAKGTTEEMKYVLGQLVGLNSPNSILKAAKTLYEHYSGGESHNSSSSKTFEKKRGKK

[15] = test system: T6, Receptor-type tyrosine-protein kinase FLT3 (Homo sapiens), P36888 [D835Y]; details: at 1 µM
T6 sequence (whole entry): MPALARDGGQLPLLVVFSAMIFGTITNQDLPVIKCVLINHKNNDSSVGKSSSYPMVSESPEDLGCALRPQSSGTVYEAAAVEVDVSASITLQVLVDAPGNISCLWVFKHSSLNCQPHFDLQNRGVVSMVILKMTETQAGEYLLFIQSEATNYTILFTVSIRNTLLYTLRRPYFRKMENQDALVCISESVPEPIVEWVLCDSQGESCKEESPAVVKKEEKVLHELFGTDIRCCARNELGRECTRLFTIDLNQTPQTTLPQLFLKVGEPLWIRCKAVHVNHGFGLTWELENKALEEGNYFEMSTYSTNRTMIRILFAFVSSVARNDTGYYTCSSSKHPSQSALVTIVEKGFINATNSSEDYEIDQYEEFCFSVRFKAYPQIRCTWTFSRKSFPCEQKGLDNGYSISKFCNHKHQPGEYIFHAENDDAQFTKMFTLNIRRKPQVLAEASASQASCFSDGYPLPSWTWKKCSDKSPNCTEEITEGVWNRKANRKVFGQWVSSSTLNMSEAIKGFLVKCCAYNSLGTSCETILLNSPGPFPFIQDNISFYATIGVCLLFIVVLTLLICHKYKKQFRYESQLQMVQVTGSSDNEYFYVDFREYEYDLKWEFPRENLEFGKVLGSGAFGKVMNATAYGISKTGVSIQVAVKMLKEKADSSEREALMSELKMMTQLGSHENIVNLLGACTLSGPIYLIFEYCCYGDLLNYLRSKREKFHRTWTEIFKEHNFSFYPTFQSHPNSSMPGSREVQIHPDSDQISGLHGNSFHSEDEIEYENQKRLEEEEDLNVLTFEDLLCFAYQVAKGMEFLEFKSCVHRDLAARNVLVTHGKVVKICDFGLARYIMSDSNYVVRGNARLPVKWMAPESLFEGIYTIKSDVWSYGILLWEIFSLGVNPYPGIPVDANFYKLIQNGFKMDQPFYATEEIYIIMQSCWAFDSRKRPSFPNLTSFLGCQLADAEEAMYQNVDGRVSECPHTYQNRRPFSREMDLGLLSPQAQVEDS

[16] = biological target: Vascular endothelial growth factor receptor 3 (Homo sapiens) (UniProt P35916); details: at 0.1 µM
Sequence of Vascular endothelial growth factor receptor 3 (Homo sapiens) (P35916 whole entry): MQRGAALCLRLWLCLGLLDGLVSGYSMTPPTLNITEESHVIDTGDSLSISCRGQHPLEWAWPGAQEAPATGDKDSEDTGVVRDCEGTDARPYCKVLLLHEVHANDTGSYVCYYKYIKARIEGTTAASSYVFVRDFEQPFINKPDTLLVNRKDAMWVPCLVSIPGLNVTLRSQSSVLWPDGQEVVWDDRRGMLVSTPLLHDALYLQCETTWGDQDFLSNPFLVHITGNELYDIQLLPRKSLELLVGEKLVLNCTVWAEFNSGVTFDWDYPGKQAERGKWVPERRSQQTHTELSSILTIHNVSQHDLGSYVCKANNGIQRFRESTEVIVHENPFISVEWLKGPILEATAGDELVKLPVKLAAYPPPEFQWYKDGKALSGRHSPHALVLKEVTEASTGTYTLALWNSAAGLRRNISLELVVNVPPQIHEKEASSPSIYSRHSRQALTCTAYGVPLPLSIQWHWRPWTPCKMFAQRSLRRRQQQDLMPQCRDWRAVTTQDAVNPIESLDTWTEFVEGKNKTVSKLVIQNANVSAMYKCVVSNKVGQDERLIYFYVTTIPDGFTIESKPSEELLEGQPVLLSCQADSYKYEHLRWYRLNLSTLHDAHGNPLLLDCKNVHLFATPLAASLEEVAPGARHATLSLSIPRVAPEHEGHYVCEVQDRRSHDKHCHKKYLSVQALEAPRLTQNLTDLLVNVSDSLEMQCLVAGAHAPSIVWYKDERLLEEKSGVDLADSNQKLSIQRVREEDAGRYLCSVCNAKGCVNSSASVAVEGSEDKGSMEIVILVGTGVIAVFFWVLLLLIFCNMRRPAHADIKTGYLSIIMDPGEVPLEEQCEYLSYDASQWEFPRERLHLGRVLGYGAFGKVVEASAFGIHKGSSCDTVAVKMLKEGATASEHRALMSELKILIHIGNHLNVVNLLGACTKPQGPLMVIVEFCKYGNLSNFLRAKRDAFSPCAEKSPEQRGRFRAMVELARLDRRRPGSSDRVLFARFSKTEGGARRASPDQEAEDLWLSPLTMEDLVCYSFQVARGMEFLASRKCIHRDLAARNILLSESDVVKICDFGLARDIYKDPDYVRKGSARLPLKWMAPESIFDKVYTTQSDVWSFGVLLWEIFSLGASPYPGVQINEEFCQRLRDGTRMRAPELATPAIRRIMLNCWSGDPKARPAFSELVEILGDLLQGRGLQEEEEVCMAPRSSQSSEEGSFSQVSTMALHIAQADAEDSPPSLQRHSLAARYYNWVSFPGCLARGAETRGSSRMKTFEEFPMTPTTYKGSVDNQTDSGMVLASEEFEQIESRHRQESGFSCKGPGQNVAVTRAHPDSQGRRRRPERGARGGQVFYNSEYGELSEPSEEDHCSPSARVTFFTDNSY

[17] = biological target: Vascular endothelial growth factor receptor 3 (Homo sapiens) (UniProt P35916); details: at 1 µM
[18] = biological target: Macrophage colony-stimulating factor 1 receptor (Homo sapiens) (UniProt P07333); details: at 0.1 µM
Sequence of Macrophage colony-stimulating factor 1 receptor (Homo sapiens) (P07333 whole entry): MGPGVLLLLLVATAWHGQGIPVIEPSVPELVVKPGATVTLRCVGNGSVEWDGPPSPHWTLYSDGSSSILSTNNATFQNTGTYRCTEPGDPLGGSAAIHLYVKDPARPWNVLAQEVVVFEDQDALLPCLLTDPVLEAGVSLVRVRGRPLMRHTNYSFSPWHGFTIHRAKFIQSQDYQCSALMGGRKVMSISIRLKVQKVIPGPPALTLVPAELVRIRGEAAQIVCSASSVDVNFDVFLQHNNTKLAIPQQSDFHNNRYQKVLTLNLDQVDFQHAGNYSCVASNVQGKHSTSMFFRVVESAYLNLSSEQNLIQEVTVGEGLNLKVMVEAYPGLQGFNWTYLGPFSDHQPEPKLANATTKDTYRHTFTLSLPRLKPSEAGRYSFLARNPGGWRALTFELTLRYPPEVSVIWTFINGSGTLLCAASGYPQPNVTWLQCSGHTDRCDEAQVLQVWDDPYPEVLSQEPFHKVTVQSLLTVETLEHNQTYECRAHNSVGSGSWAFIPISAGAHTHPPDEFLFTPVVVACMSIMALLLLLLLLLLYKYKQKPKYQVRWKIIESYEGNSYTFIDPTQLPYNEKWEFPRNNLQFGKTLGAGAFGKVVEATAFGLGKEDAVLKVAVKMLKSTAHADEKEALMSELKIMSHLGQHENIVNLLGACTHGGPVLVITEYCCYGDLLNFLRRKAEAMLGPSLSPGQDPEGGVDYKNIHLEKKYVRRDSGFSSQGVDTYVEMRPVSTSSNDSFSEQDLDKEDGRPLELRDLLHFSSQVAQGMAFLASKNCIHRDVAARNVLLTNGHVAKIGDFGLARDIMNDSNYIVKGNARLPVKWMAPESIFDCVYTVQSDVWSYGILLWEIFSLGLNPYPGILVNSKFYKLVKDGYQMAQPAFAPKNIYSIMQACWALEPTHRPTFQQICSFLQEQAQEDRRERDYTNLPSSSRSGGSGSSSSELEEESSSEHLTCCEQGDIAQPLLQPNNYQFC

[19] = biological target: Macrophage colony-stimulating factor 1 receptor (Homo sapiens) (UniProt P07333); details: at 1 µM
[20] = biological target: Tyrosine-protein kinase Fyn (Homo sapiens) (UniProt P06241); details: at 0.1 µM
Sequence of Tyrosine-protein kinase Fyn (Homo sapiens) (P06241 2-537 limits assumed): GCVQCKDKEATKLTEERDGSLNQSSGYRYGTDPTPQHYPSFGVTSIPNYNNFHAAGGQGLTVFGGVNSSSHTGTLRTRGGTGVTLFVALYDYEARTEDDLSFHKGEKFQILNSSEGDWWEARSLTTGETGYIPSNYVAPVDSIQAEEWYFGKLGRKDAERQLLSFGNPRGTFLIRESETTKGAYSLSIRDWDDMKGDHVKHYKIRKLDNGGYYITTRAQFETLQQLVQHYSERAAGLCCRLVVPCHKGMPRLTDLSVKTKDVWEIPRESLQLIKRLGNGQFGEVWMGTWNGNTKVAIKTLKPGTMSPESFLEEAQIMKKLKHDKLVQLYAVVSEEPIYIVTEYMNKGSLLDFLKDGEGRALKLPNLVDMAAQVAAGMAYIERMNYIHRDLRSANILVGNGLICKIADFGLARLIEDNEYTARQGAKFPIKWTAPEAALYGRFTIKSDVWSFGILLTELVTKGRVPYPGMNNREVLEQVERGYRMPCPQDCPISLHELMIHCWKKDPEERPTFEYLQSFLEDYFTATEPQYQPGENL

For NS(=O)(=O)c1ccc(Nc2ncc(-c3ccccc3)o2)cc1, the inhibition [1] was 5.67%, the inhibition [2] was 2.41% and the inhibition [3] was 5.75%. The inhibition [4] was 4.32%, the inhibition [5] was 4.17% and the inhibition [6] was 2.71%. The inhibition [7] was 1.65%, the inhibition [8] was 2.06% and the inhibition [9] was 2.65%. The inhibition [10] was 3.91%, the inhibition [11] was 5.13% and the inhibition [12] was 1.46%. The inhibition [13] was 3.33%, the inhibition [14] was 6.13% and the inhibition [15] was 21.6%. For the same compound, the inhibition [16] was 3.67%, the inhibition [17] was 9.2% and the inhibition [18] was 6.69%. It also gave an inhibition [19] of 32.5% and an inhibition [20] of 1.12%.
